Most compounds without a hit are left out; they make up all but 2.2% or so of the library.
APP transl inh: APP translation inhibition; SH-SY5Y APP 5'UTR-luciferase reporter, luminescence; inhibition, % at 2 µM; hit rate 0.82% among 190,000;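 active = inhibition above a set limit, derived from the sample mean plus 3 SD, cut at about 45% in these data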
Ba/F3 V617F tox: reduce viability of Ba/F3 cells dependent on JAK2V617F | Ba/F3 EpoR-JAK2V617F viability, ATP luminescence | inhibition, % at 5.6 µM | hit rate 1.1% among 220,000;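 active = inhibition above the campaign mean plus 3 SD over all tested compounds, cut at about 24% in these data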;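 note: cytokine-independent growth of Ba/F3 cells driven by EpoR plus mutant JAK2; 0% = DMSO-treated cells and 100% = JAK inhibitor I control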
KLF5 inhibitor: inhibitors of KLF5 expression. DLD-1 KLF5 promoter-luciferase reporter, luminescence. inhibition, % at 5 µM. hit rate 0.23% among 290,000. AID 1700;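 active = inhibition above a per-plate limit of that plate's mean compound inhibition plus 3 SD, cut at about 60% in these data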;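 note: 0% = DMSO wells and 100% = LY294002 at 200 µM; higher means less KLF5 promoter-driven luciferase light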
BaF3 tox: counter-screen for JAK2V617F inhibitors: parental Ba/F3 viability inhibitors | CellTiter-Glo ATP luminescence | inhibition, % at 5.6 µM | hit rate 1.1% among 220,000;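 active = inhibition above a per-campaign cutoff, the mean inhibition of all tested compounds plus 3 SD, cut at about 27% in these data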;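 note: 0% = DMSO wells and 100% = JAK Inhibitor I control wells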
aSyn UTR inh: MLPCN primary screen, SNCA 5' untranslated region | alpha-synuclein 5'UTR reporter, inhibitor activity | inhibition, % (tested at 7.5 µM) | hit rate 0.82% among 300,000; in the data active = inhibition above about 60%;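 note: H4 neuroglioblastoma cells stably carrying SNCA 5'UTR luciferase fusion; 0% = DMSO wells and 100% = positive control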
IEC-6 cytotox: IEC-6 cytotoxicity, counter-screen for KLF5 inhibitors; luminescence viability; inhibition, % at 5 µM; hit rate 0.78% among 290,000; AID 1825; in the data active = inhibition above about 22%;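 note: 0% = plate median of test compound wells and 100% = cytotoxic reference compound wells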
* hit, by the source's call; x = not tested or not shown.

SMILES	APP transl inh	Ba/F3 V617F tox	KLF5 inhibitor	BaF3 tox	aSyn UTR inh	IEC-6 cytotox
CCN(CC)S(=O)(=O)c1ccc2oc(Nc3ccc(OC)cc3)nc2c1	x	x	-27	x	1	4
Cc1ccc(C(=O)Nc2ccc(Cl)cn2)cc1	-172	7	-133	7	-41	1
CC(C)c1ccccc1NC(=S)NCCCn1ccnc1	-11	-3	-1	7	-12	1
O=C(NN=C1CCCC1)c1ccc(O)cc1	x	x	-46	x	8	3
COc1ccc(C(=O)N=S2CCN(C(=O)c3ccc(Cl)cc3)CC2)cc1	x	0	-32	0	9	-3
Cc1ccc(-c2c[n+](CC(=O)c3ccc(Br)cc3)c3n2CCCCC3)cc1	-16	77*	-8	69*	19	3
Cc1ccc(C(=O)Nc2cccc(C(F)(F)F)c2)cc1NC(=O)c1nccnc1N	x	x	x	x	78*	x
O=c1c(Cl)c(N2CCCCC2)cnn1-c1nc2ccccc2[nH]1	-97	16	50	15	93*	16
CCCCCCCCCCCCCCCC[n+]1cccc2ccccc21	23	101*	-5	82*	x	28*
COc1ccc(C(=O)/C=C/C(=O)N(CC(=O)NC2CCCCC2)Cc2ccccc2)c(O)c1	73*	-2	-38	7	67*	-5
Cc1n[nH]c(C)c1CCCCOc1ccccc1[N+](=O)[O-]	x	x	-29	x	9	10
Oc1ccccc1C(Nc1nccs1)c1ccc2cccnc2c1O (configuration not stated)	x	2	27	-6	77*	14
CCCc1cc(N2CCCC(C(=O)Nc3c(OC)cccc3OC)C2)n2ncnc2n1 (configuration not stated)	50*	-4	-7	3	27	4
O=c1cccc2c1c1cc[nH]c3ccc(=O)n2c31	x	x	x	x	79*	x
COC(=O)C1CCN(S(=O)(=O)c2cc3c4c(c2)CCN4C(=O)CC3)CC1	x	x	x	x	7	x
COc1ccc(NC(=O)C2CCCN2C(=O)Nc2ccc(OC)cc2)cc1 (configuration not stated)	x	x	5	x	4	4
CCN1CCN(Cc2ccc(NC(=O)c3ccc(C)c(/C=C/c4cnc(Nc5cc(N6CCNCC6)nc(C)n5)cn4)c3)cc2C(F)(F)F)CC1	x	x	-7	x	110*	x
Cc1ccccc1OCC(=O)NCCS(=O)(=O)N1CCN(c2ccc(F)cc2)CC1	x	x	x	x	-13	x
O=[N+]([O-])c1ccc2c(c1N1CCCCC1)=NC1(CCCCC1)[N+]=2[O-]	x	-5	-21	0	-32	-7
COc1ccc(-c2cn(-c3ccc(SC(F)F)cc3)c3[n+]2CCC3)cc1OC	8	-4	-21	3	1	-3
Cn1c(=N)n(CC(=O)c2ccc(F)cc2)c2ccccc21	x	x	61	x	76*	8
Cc1ccc(NC(=O)c2cc(N3C(=O)C=CC3=O)ccc2Cl)cc1C	45*	-1	-47	5	-17	-4
CCCCN(CC)CCNC(=O)c1cc2c(-c3ccc(Cl)cc3)nn(C)c2s1	x	x	-26	x	79*	4
O=S(=O)(NCc1ccncc1)c1ccc(Br)s1	28	47*	14	62*	14	13
O=C(N/N=C(\Cc1ncc[nH]1)c1ccccc1)c1ccccc1	1	-2	-42	4	74*	1
SMILES	APP transl inh	Ba/F3 V617F tox	KLF5 inhibitor	BaF3 tox	aSyn UTR inh	IEC-6 cytotox
CCCCn1c(CN(C)Cc2ccccc2)nc2c1c(=O)n(C)c(=O)n2C	-7	7	-28	29*	-1	8
COc1ccc(CC(=O)Nc2cc(Cl)ccc2O)cc1	-2	70*	-22	42*	-21	4
COc1ccc(-n2nnnc2SCC(=O)N2CCN(C(=O)c3ccco3)CC2)cc1OC	6	-1	-4	5	16	-6
CC(C)CN1C(=O)NC(NC(=O)c2ccco2)(C(F)(F)F)C1=O (configuration not stated)	5	0	-25	95*	9	-1
CCOC(=O)c1[nH]c(C)c(C(=O)Nc2ccc(F)cc2)c1C	-18	-6	-43	-1	0	1
Cc1cccc(C=Nc2ccccc2C(N)=O)c1	1	9	13	9	-70	9
CC(=O)Nc1ccc(S(=O)(=O)n2cnc3cc(C)c(C)cc32)cc1	6	5	-16	29*	-1	1
CCc1ccccc1N(CC(=O)NC1CCCC1)C(=O)CNC(=O)c1cccs1	x	x	0	x	-13	-7
COCCOC(=O)c1[nH]c2c(c1C)C(=O)CC(c1ccc(OC)c(OC)c1)C2 (configuration not stated)	x	x	-27	x	-2	2
CC(=O)Nc1ccc(S(=O)(=O)Oc2ccc3c(c2)C(C)=CC(C)(C)N3)cc1	27	80*	-8	73*	9	33*

Screening data as filed in PubChem BioAssay.
